Records with an inconclusive call do not appear. A number with no mark means an inactive call. Calls come from the whole dose curve; as a rule, active = well fitted activation curve with a large enough effect in the signal ratio in the repeat runs, with a control signal flat (not every such curve was filed as active); inconclusive = weak or mixed curves; inactive = flat fitted curve, though single readings scatter; the % refers to the signal ratio.
Assay: qHTS assay for small molecule activators of the heat shock response signaling pathway (AID 743210)
Details: HeLa HSE-bla reporter, beta-lactamase ratio, 5 h; series mostly up to 62.6 µM; activation: at the top concentration
Description: U.S. Tox21 Program National Center for Advancing Translational Sciences [NCATS] NIH Chemical Genomics Center [NCGC] U.S. Environmental Protection Agency [EPA] National Institutes of Environmental Health Sciences [NIEHS] National Toxicology Program [NTP] U.S. Food and Drug Administration [FDA] Tox21 Assay Overview: Various chemicals, environmental and physiological stress conditions may lead to the activation of heat shock response/ unfolded protein response (HSR/UPR). There are three heat shock transcription factors (HSFs) (HSF-1, -2, and -4) mediating transcriptional regulation of the human HSR. To identify the compounds that activate HSR signaling, HSE-bla HeLa cell line (Invitrogen, Carlsbad, CA, USA) containing a beta-lactamase reporter gene under the control of the heat shock response elements was used to screen the Tox21 10K compound library.
Tox21 Assay Protocol Summary: The CellSensor HSE-bla HeLa cells (Invitrogen, Carlsbad, CA, USA) were dispensed at 1500 cells/6uL/well into 1536-well black wall/clear bottom plates using a Multidrop combi (Thermo Fisher Scientific, Waltham, MA) dispenser. After the assay plates were incubated at 37 C and 5% CO2 overnight, 23 nL of compounds dissolved in DMSO, positive controls or DMSO only was transferred to the assay plate by a Pintool station (Kalypsys, San Diego, CA). The plates were incubated at 37 C for 5 h. After 1 uL of LiveBLAzerTM B/G FRET substrate was added using a Flying Reagent Dispenser (Beckman Coulter, Indianapolis, IN, USA), the plates were incubated at room temperature for 2.5 h, and fluorescence intensity was measured by an Envision plate reader (PerkinElmer, Shelton, CT).
% is set by controls: 0 for no effect and ±100 for the full control effect.

Going from O=C(c1ccc2c(c1)C(=O)OC2=O)c1ccc2c(c1)C(=O)OC2=O to O=C1OC(=O)c2ccccc21, the “activation” value falls from 0.868% to -0.526%.

Going from CC(C)C(=O)c1ccccc1 to Nc1ccc(S(=O)(=O)NC(=O)c2ccccc2)cc1, the “activation” value falls from -0.0296% to -2.3%.

Going from Nc1ccc(S(=O)(=O)Nc2ccccn2)cc1 to CN(C1CCCCC1)S(=O)(=O)c1ccccc1N, the “activation” value rises from -0.925% to -0.257%.

Compared with Cc1nc([N+](=O)[O-])cn1-c1ccc([N+](=O)[O-])cc1, CC(=O)N1CCN(c2ccc(O)cc2)CC1 is higher in “activation” value: -0.926% for the first, 0.207% for the second.

Going from CO[Si](CCCS)(OC)OC to COCCOCCOCCOC, the “activation” value rises from -0.985% to 0.0392%.

First: CC(C)CCCC(C)CC=O (stereo not given)
Second: CC(CC(=O)O)CC(C)(C)C (stereo not given)
The “activation” value of the first is higher: -0.515% for the first, -1.24% for the second.

First: CCCCCCCCCCCCC
Second: CCCCCCCCCCCCCCCC(=O)NCCO
The “activation” value of the first is lower: -1.31% for the first, -0.0582% for the second.

First: CC(C)(C)NCCO
Second: CCC(CO)CO
The “activation” value of the first is higher: -0.189% for the first, -0.52% for the second.

First: N#CCCOCCOCCC#N
Second: CCCCOC(=O)C(=O)OCCCC
The “activation” value of the first is lower: -0.572% for the first, -0.18% for the second.

Going from C[C@H](CCC(=O)O)[C@H]1CC[C@H]2[C@@H]3[C@H](O)C[C@@H]4C[C@H](O)CC[C@]4(C)[C@H]3C[C@H](O)[C@]12C to C[C@H]1O[C@H](O[C@H]2[C@H](O)[C@@H](O)[C@@H](O[C@H]3[C@H](O)[C@@H](O)[C@H](O)O[C@@H]3CO)O[C@@H]2CO)[C@H](O)[C@@H](O)[C@@H]1N[C@H]1C=C(CO)[C@@H](O)[C@H](O)[C@H]1O, the “activation” value falls from -0.306% to -3.18%.

Going from CCCCCCCCC(=O)OCC to CCOc1ccc(NC(=O)OC(C)C)cc1OCC, the “activation” value rises from -2.8% to 0.4%.

First: O=C(O)c1ccc(OCCN2CCCCC2)cc1
Second: O=C(CN1CCN(Cc2ccc3c(c2)OCO3)CC1)N1c2ccccc2Sc2ccccc21
The “activation” value of the first is lower: 0.0291% for the first, 0.728% for the second.

First: C=CCOc1c(Br)cc(C(C)(C)c2cc(Br)c(OCC=C)c(Br)c2)cc1Br
Second: C=CCOCC(CO)(COCC=C)COCC=C
The “activation” value of the first is higher: 0.345% for the first, -1.38% for the second.

Compared with Nc1nc(=O)n([C@@H]2O[C@H](CO)[C@@H](O)[C@@H]2F)cc1I, NS(=O)(=O)c1cc2c(cc1Cl)NC(CC1CCCC1)NS2(=O)=O (stereo not given) is higher in “activation” value: -0.32% for the first, -0.0465% for the second.

Compared with C=CCOCC(O)CCl (stereo not given), Cc1ncc([N+](=O)[O-])n1CC(O)CCl (stereo not given) is lower in “activation” value: -0.716% for the first, -1.45% for the second.

Compared with C1=CCC(c2ccccc2)CC1 (stereo not given), CCS(=O)(=O)CCn1c([N+](=O)[O-])cnc1C is higher in “activation” value: -1.81% for the first, -0.953% for the second.

Compared with Nc1ccc(/C=C/c2ccc(N)cc2S(=O)(=O)O)c(S(=O)(=O)O)c1, O=C(O)Cc1cccc(-c2cc(CCCCCCc3ccc(O[C@H]4O[C@H](CO)[C@@H](O)[C@H](O)[C@@H]4O)c(-c4cccc(CC(=O)O)c4)c3)ccc2O[C@H]2O[C@H](CO)[C@@H](O)[C@H](O)[C@@H]2O)c1 is lower in activation: 0.7% [at 0.55 µM] for the first, 0.0325% [at 0.55 µM] for the second.

Going from CCC(O)C(C)(C)C (stereo not given) to CNC(=O)NC, the “activation” value rises from -0.374% [at 81.1 µM] to -0.273% [at 81.1 µM].

With Cc1ccccc1C the “activation” value was -0.174% [at 81.1 µM].

For C=CCCCCCCCCCCC, the activation was -0.0554% [at 5.95 µM].

Going from CC(C)SCc1ccco1 to CCCCCCCCCCCCCCCCI, the “activation” value falls from -1.93% [at 29.1 µM] to -1.96% [at 29.1 µM].

— PubChem BioAssay (Tox21)
